# Test results as given in the supplement of paper PMC11732987, “Enantioselective OTUD7B fragment discovery through chemoproteomics screening and high-throughput optimisation” (Communications Chemistry, 2025).
# A number with no mark means an inactive call.
# What was measured:
# Assay in all cases: log2 ratio of Biotin-Ahx-Ub-VS probe labelling (fragment/DMSO); higher = less target engagement (more negative = stronger competition), active = hit call of the paper (q ≤ 0.05, log2 ratio ≤ -1)
# Settings in all cases: compound concentration: 200 uM; treatment time: 3 h
# OTUD6B = molecular target: T1, OTUD6B (UniProt Q8N6M0)
# T1 sequence (whole entry): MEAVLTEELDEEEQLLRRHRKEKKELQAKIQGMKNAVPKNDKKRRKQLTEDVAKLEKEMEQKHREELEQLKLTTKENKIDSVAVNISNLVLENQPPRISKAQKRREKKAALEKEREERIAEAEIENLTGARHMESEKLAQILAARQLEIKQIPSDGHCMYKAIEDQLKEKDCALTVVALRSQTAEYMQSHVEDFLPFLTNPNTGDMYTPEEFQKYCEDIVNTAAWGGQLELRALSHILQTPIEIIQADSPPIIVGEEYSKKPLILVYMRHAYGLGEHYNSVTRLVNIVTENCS
# Summary of the method: (§1)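 Average log2 ratios of fragment over vehicle were obtained by unpaired t-test from global-median-normalised Spectronaut label-free quantities. Proteins with ≥2 unique peptides were included. HEK293T lysate (495 µg per sample) was treated in triplicate with fragment at 200 µM or vehicle for 3 h, then with Biotin-Ahx-Ub-VS at 0.5 µM final for 1 h, and labelled DUBs were NeutrAvidin-enriched and run by diaPASEF LC-MS/MS.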
# OTUD7B = molecular target: T2, OTUD7B (UniProt Q6GQQ9)
# T2 sequence (whole entry): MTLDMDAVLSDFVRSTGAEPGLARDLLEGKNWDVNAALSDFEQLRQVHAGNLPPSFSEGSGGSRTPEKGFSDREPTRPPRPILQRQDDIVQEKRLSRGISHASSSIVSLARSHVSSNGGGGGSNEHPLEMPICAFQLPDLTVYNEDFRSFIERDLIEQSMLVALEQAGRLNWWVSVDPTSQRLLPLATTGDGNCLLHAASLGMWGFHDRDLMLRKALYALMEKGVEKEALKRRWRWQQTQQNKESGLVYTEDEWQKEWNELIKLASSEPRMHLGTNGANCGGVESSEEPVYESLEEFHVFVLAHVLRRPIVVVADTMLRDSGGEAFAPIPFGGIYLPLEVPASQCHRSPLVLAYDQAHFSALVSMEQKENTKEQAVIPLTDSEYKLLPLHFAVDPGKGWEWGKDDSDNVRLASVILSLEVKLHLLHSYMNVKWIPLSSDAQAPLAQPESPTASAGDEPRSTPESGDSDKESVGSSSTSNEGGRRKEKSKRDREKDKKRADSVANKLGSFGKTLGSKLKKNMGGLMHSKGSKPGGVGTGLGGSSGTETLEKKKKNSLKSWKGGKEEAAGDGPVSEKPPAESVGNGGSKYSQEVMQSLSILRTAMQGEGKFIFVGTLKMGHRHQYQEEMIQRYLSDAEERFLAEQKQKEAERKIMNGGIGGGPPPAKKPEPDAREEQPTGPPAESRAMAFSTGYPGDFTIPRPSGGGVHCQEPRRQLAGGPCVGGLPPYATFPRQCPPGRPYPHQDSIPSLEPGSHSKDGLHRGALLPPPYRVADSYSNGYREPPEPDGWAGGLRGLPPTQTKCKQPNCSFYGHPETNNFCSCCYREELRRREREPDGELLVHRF
# Summary of the method: as §1
# PRPF8 = PRPF8 (UniProt Q6P2Q9)
# Summary of the method: as §1
# PSMD7 = molecular target: T3, PSMD7 (UniProt P51665)
# T3 sequence (whole entry): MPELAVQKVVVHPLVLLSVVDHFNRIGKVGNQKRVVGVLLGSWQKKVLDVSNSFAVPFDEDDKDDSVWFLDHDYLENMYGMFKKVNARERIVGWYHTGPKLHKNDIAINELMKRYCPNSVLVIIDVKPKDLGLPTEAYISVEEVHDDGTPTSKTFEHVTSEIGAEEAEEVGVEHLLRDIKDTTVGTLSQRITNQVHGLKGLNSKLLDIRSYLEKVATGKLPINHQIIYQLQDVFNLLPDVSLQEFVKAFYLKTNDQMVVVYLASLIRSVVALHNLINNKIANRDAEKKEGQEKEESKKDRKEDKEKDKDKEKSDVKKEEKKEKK
# Summary of the method: as §1
# UCHL1 = UCHL1 (UniProt P09936)
# Summary of the method: as §1
# UCHL3 = molecular target: T4, UCHL3 (UniProt P15374)
# T4 sequence (whole entry): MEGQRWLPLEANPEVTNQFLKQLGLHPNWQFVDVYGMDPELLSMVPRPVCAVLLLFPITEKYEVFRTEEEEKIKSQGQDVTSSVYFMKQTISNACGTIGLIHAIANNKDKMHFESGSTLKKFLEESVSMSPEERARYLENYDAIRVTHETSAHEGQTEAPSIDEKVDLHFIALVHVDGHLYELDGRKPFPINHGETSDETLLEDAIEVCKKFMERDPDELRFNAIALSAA
# Summary of the method: as §1
# UCHL5 = molecular target: T5, UCHL5 (UniProt Q9Y5K5)
# T5 sequence (whole entry): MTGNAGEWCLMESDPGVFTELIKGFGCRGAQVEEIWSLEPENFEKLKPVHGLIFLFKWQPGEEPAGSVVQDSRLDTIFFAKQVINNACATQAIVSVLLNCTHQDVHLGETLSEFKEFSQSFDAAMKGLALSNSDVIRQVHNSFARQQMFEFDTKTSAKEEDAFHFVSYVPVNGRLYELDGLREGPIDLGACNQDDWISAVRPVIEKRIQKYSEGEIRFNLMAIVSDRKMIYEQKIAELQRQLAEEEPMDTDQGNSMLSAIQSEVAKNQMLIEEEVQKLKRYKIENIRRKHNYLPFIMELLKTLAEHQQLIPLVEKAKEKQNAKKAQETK
# Summary of the method: as §1
# USP10 = USP10 (UniProt Q14694)
# Summary of the method: as §1
# USP15 = molecular target: T6, USP15 (UniProt Q9Y4E8)
# T6 sequence (whole entry): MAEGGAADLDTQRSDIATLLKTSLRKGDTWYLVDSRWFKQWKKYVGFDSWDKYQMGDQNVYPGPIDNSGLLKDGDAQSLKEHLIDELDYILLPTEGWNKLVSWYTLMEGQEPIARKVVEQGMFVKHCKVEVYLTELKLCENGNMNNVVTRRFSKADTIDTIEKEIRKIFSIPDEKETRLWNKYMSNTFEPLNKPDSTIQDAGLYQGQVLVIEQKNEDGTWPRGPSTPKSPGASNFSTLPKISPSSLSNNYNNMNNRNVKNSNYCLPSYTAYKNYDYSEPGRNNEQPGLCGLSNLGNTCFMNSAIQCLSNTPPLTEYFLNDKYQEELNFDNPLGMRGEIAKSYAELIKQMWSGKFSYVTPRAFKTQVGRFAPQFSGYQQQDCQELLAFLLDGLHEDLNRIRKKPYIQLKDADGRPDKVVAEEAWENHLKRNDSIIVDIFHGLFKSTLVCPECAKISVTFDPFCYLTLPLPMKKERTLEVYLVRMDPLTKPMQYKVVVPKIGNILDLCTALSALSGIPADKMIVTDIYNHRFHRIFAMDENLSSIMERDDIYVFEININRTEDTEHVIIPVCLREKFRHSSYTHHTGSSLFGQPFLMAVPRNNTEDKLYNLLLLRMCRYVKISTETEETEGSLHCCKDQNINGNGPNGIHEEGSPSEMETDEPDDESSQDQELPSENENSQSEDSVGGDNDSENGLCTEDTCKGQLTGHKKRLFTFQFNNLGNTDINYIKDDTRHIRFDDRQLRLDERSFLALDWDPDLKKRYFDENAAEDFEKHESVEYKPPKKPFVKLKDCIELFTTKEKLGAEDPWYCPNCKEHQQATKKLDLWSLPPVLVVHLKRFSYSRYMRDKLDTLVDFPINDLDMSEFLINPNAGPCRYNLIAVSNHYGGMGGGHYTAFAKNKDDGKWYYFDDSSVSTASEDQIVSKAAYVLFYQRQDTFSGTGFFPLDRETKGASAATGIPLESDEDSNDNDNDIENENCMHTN
# Summary of the method: as §1
# USP16 = USP16 (UniProt Q9Y5T5)
# Summary of the method: as §1
# Sequence of USP10 (Q14694 whole entry): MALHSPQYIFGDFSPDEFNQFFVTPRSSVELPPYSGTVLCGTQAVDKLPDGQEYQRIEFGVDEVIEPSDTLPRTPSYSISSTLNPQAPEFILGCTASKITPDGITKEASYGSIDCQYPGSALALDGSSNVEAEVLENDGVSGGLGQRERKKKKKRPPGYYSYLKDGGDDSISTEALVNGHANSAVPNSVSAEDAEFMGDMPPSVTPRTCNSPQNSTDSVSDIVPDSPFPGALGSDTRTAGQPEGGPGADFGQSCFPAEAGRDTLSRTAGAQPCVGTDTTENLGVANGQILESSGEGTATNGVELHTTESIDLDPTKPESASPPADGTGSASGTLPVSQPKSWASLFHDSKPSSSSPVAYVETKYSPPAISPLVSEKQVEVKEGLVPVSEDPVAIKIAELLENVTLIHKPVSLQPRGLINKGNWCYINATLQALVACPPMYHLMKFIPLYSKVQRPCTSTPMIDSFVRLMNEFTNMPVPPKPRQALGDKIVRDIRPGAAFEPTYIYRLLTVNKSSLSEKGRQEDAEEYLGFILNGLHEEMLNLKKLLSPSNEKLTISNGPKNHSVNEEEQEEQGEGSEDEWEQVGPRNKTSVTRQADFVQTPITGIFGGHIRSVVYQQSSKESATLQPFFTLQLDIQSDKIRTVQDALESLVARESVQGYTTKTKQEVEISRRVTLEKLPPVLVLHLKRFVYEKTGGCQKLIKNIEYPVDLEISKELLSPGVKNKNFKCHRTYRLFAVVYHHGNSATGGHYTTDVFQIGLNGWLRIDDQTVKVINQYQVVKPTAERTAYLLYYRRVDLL
# Sequence of UCHL1 (P09936 whole entry, looked up): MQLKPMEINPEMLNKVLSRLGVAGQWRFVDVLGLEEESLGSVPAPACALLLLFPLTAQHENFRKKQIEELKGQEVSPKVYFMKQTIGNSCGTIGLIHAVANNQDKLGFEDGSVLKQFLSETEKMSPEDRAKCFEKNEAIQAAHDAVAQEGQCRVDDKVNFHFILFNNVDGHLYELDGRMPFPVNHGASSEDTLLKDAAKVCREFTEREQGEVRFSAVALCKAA
# Sequence of USP16 (Q9Y5T5 whole entry, looked up): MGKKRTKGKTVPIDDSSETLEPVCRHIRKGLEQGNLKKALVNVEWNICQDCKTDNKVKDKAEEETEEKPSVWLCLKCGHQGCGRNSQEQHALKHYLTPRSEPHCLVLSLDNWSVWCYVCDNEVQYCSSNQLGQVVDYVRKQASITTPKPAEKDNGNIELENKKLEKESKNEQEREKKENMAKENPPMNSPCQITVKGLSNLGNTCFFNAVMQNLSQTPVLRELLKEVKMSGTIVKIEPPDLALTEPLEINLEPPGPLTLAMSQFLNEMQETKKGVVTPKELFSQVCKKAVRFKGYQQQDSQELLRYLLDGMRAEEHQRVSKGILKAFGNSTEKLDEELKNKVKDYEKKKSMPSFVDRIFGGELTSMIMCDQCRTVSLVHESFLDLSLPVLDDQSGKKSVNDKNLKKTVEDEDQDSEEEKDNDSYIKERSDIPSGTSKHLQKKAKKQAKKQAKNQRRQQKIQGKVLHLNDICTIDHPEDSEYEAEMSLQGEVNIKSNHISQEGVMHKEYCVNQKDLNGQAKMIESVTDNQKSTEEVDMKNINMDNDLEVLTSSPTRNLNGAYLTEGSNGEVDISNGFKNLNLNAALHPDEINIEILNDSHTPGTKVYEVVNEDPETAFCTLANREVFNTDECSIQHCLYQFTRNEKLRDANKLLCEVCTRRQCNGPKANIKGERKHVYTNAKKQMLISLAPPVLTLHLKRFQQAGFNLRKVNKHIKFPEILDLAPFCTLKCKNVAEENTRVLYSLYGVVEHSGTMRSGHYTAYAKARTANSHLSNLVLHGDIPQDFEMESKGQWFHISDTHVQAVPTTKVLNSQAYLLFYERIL
smiles,measurement,setting,value
O=C(CCl)N1CCCCC12CCOCC2,log2 ratio of Biotin-Ahx-Ub-VS probe labelling,OTUD6B,-0.371
same,log2 ratio of Biotin-Ahx-Ub-VS probe labelling,OTUD7B,-0.652
same,log2 ratio of Biotin-Ahx-Ub-VS probe labelling,PRPF8,-0.0698
same,log2 ratio of Biotin-Ahx-Ub-VS probe labelling,PSMD7,-0.183
same,log2 ratio of Biotin-Ahx-Ub-VS probe labelling,UCHL1,-2.07 (active)
same,log2 ratio of Biotin-Ahx-Ub-VS probe labelling,UCHL3,-0.176
same,log2 ratio of Biotin-Ahx-Ub-VS probe labelling,UCHL5,-0.503
same,log2 ratio of Biotin-Ahx-Ub-VS probe labelling,USP10,-0.064
same,log2 ratio of Biotin-Ahx-Ub-VS probe labelling,USP15,-0.474
same,log2 ratio of Biotin-Ahx-Ub-VS probe labelling,USP16,-0.51
